# Read-outs that look alike come from different tables or passages of the source.
# Experiments:
# [1] = tested on: LCK; conditions: concentration: 1 μM, replicates: in singlicate; n = 1
# [2] = tested on: LIMK1; conditions: concentration: 1 μM, replicates: in singlicate; n = 1
# [3] = tested on: LIMK2; conditions: concentration: 1 μM, replicates: in singlicate; n = 1
# [4] = tested on: T1, LKB1; conditions: concentration: 1 μM, replicates: in singlicate; n = 1
# T1 construct: gene STK11
# [5] = tested on: T2, LOK; conditions: concentration: 1 μM, replicates: in singlicate; n = 1
# T2 construct: gene STK10
# [6] = tested on: LRRK2; conditions: concentration: 1 μM, replicates: in singlicate; n = 1
# [7] = tested on: LTK; conditions: n = 1
# [8] = tested on: LYN; conditions: concentration: 1 μM, replicates: in singlicate; n = 1
# [9] = tested on: T3, LZK; conditions: concentration: 1 μM, replicates: in singlicate; n = 1
# T3 construct: gene MAP3K13
# [10] = tested on: MAK; conditions: concentration: 1 μM, replicates: in singlicate; n = 1
# [11] = tested on: MAP3K15; conditions: concentration: 1 μM, replicates: in singlicate; n = 1
# [12] = tested on: MAP3K1; conditions: concentration: 1 μM, replicates: in singlicate; n = 1
# [13] = tested on: MAP3K2; conditions: concentration: 1 μM, replicates: in singlicate; n = 1
# [14] = tested on: MAP3K3; conditions: concentration: 1 μM, replicates: in singlicate; n = 1
# [15] = tested on: MAP3K4; conditions: concentration: 1 μM, replicates: in singlicate; n = 1
# [16] = tested on: MAP4K2; conditions: concentration: 1 μM, replicates: in singlicate; n = 1
# [17] = tested on: MAP4K3; conditions: concentration: 1 μM, replicates: in singlicate; n = 1
# [18] = tested on: MAP4K4; conditions: concentration: 1 μM, replicates: in singlicate; n = 1
# [19] = tested on: MAP4K5; conditions: concentration: 1 μM, replicates: in singlicate; n = 1
# [20] = tested on: MAPKAPK2; conditions: concentration: 1 μM, replicates: in singlicate; n = 1
# [21] = concentration: 1 μM, replicates: in singlicate
# 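Also: KINOMEscan kinase panel screen.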
structure (smiles),measurement,setting,value
Cl.Cl.NCC(NC(=O)c1cc(-c2cccnc2)c(-c2ccnc3[nH]ccc23)s1)c1ccccc1 (centres unmarked) [GSK1323434],%Inh,[1],33%
same,%Inh,[2],0%
same,%Inh,[3],0%
same,%Inh,[4],22%
same,%Inh,[5],0%
same,%Inh,[6],0%
same,%Inh,[7]; [21],0%
same,%Inh,[8],0%
same,%Inh,[9],77%
same,%Inh,[10],21%
same,%Inh,[11],0%
same,%Inh,[12],7%
same,%Inh,[13],3%
same,%Inh,[14],0%
same,%Inh,[15],0%
same,%Inh,[16],41%
same,%Inh,[17],0%
same,%Inh,[18],82%
same,%Inh,[19],0%
same,%Inh,[20],6%
CCOc1nccc(-c2c(-c3ccc(F)cc3)ncn2C2CCNCC2)n1 [SB-249175],%Inh,[1],82%
same,%Inh,[2],3%
same,%Inh,[3],11%
same,%Inh,[4],30%
same,%Inh,[5],0%
same,%Inh,[6],0%
same,%Inh,[7]; [21],4%
same,%Inh,[8],12%
same,%Inh,[9],3%
same,%Inh,[10],1%
same,%Inh,[11],57%
same,%Inh,[12],42%
same,%Inh,[13],10%
same,%Inh,[14],7%
same,%Inh,[15],11%
same,%Inh,[16],100%
same,%Inh,[17],0%
same,%Inh,[18],31%
same,%Inh,[19],27%
same,%Inh,[20],0%
Cc1ccc(C)c(NC(=O)Nc2ccc(C)c(-c3ccc(C(=O)Nc4ccncc4)cc3)c2)c1 [GSK1398473],%Inh,[1],47%
same,%Inh,[2],25%
same,%Inh,[3],2%
same,%Inh,[4],0%
same,%Inh,[5],0%
same,%Inh,[6],0%
same,%Inh,[7]; [21],0%
same,%Inh,[8],17%
same,%Inh,[9],0%
same,%Inh,[10],65%
same,%Inh,[11],83%
same,%Inh,[12],9%
same,%Inh,[13],30%
same,%Inh,[14],0%
same,%Inh,[15],43%
same,%Inh,[16],0%
same,%Inh,[17],2%
same,%Inh,[18],9%
same,%Inh,[19],5%
same,%Inh,[20],5%
CCn1cnc2c(NCc3ccccc3)ncnc21 [SKF-96418],%Inh,[1],0%
same,%Inh,[2],0%
same,%Inh,[3],0%
same,%Inh,[4],25%
same,%Inh,[5],5%
same,%Inh,[6],0%
same,%Inh,[7]; [21],0%
same,%Inh,[8],0%
same,%Inh,[9],34%
same,%Inh,[10],0%
same,%Inh,[11],22%
same,%Inh,[12],16%
same,%Inh,[13],14%
same,%Inh,[14],0%
same,%Inh,[15],2%
same,%Inh,[16],0%
same,%Inh,[17],0%
same,%Inh,[18],0%
same,%Inh,[19],0%
same,%Inh,[20],0%
O=C(Nc1n[nH]c2cc(-c3cccs3)ccc12)C1CC1 [SB-731284],%Inh,[1],0%
same,%Inh,[2],6%
same,%Inh,[3],0%
same,%Inh,[4],10%
same,%Inh,[5],17%
same,%Inh,[6],0%
same,%Inh,[7]; [21],0%
same,%Inh,[8],0%
same,%Inh,[9],0%
same,%Inh,[10],0%
same,%Inh,[11],57%
same,%Inh,[12],52%
same,%Inh,[13],34%
same,%Inh,[14],44%
same,%Inh,[15],0%
same,%Inh,[16],9%
same,%Inh,[17],0%
same,%Inh,[18],13%
same,%Inh,[19],0%
same,%Inh,[20],0%
Cn1cc(-c2cnc(N)c3c(-c4ccc5c(c4)CCN5C(=O)Cc4ccccc4)csc23)cn1 [GSK2593074],%Inh,[1],93.8%
same,%Inh,[2],49%
same,%Inh,[3],55%
same,%Inh,[4],0%
same,%Inh,[5],98.9%
same,%Inh,[6],3%
same,%Inh,[7]; 1 µM,0%
same,%Inh,[8],65%
same,%Inh,[9],0%
same,%Inh,[10],0%
same,%Inh,[11],35%
same,%Inh,[12],4%
same,%Inh,[13],75%
same,%Inh,[14],64%
same,%Inh,[15],82%
same,%Inh,[16],36%
same,%Inh,[17],97.6%
same,%Inh,[18],0%
same,%Inh,[19],98.8%
same,%Inh,[20],0%
COc1cccc(CC(=O)N2CCc3cc(-c4cn(C)c5ncnc(N)c45)ccc32)c1 [GSK2608899],%Inh,[1],34%
same,%Inh,[2],0%
same,%Inh,[3],35%
same,%Inh,[4],4%
same,%Inh,[5],98.5%
same,%Inh,[6],0%
same,%Inh,[7]; [21],36%
same,%Inh,[8],22%
same,%Inh,[9],0%
same,%Inh,[10],2%
same,%Inh,[11],13%
same,%Inh,[12],20%
same,%Inh,[13],82%
same,%Inh,[14],49%
same,%Inh,[15],77%
same,%Inh,[16],38%
same,%Inh,[17],78%
same,%Inh,[18],0%
same,%Inh,[19],84%
same,%Inh,[20],21%
CS(=O)(=O)c1cccc(CNc2nc(Nc3ccc4c(c3)CCC(=O)N4)ncc2C(F)(F)F)c1,%Inh,[1],0%
same,%Inh,[2],0%
same,%Inh,[3],0%
same,%Inh,[4],34%
same,%Inh,[5],0%
same,%Inh,[6],16%
same,%Inh,[7]; [21],0%
same,%Inh,[8],16%
same,%Inh,[9],0%
same,%Inh,[10],0%
same,%Inh,[11],0%
same,%Inh,[12],0%
same,%Inh,[13],62%
same,%Inh,[14],46%
same,%Inh,[15],81%
same,%Inh,[16],0%
same,%Inh,[17],0%
same,%Inh,[18],41%
same,%Inh,[19],0%
same,%Inh,[20],0%
Cn1cc(-c2ccc3c(c2)CCN3C(=O)Cc2cc(F)cc(C(F)(F)F)c2)c2c(N)ncnc21 [GSK2635225],%Inh,[1],62%
same,%Inh,[2],0%
same,%Inh,[3],0%
same,%Inh,[4],16%
same,%Inh,[5],84%
same,%Inh,[6],0%
same,%Inh,[7]; [21],18%
same,%Inh,[8],26%
same,%Inh,[9],3%
same,%Inh,[10],26%
same,%Inh,[11],0%
same,%Inh,[12],3%
same,%Inh,[13],33%
same,%Inh,[14],12%
same,%Inh,[15],41%
same,%Inh,[16],0%
same,%Inh,[17],25%
same,%Inh,[18],0%
same,%Inh,[19],31%
same,%Inh,[20],10%
Cl.N#CCc1ccc(Nc2nccc(Nc3ccc(Oc4ccccc4)cc3)n2)cc1 [GW639905],%Inh,[1],90.6%
same,%Inh,[2],25%
same,%Inh,[3],11%
same,%Inh,[4],0%
same,%Inh,[5],0%
same,%Inh,[6],58%
same,%Inh,[7]; [21],42%
same,%Inh,[8],62%
same,%Inh,[9],0%
same,%Inh,[10],20%
same,%Inh,[11],21%
same,%Inh,[12],11%
same,%Inh,[13],0%
same,%Inh,[14],0%
same,%Inh,[15],10%
same,%Inh,[16],0%
same,%Inh,[17],0%
same,%Inh,[18],99.1%
same,%Inh,[19],100%
same,%Inh,[20],0%

# Reference: publication PMC5540273 (PLoS ONE, 2017)
